TIM10 inh: inhibits growth of TIM10 yeast strain; S. cerevisiae TIM10 strain growth, BacTiter-Glo luminescence, 24 h; AID 463195; 330,000 compounds, 1.4% hits; inhibition, % at 10 µM;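 active = inhibition of 40% or more at the single tested concentration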;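 also: wild-type TIM10 isogenic control strain grown at permissive 25 °C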
tim10-1 inh: tim10-1 yeast growth inhibition | inhibition, % at 20 µM | S. cerevisiae tim10-1 ts strain growth, BacTiter-Glo, 24 h | AID 463190 | 330,000 compounds, 2.2% hits;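 active = inhibition of at least 40%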;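 also: mutant grown at 25 °C; 0% = DMSO wells with yeast and 100% = wells holding no yeast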
SUMO Mot1 rescue: inhibitors of SUMOylation pathway: yeast Mot1-301 growth rescue; S. cerevisiae Mot1-301 growth rescue, ATP luminescence, 38.5C; percent above DMSO median, 100 means doubled; growth rescue, % at 18.8 µM; 320,000 compounds, 1% hits; AID 2716;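 active = every valid replicate shows activation above 250% relative to neutral control wells; inactive = the rest, any valid replicate at or below 250%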;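 also: OY570 slx delta 5 strain wells were the positive control but not used for scaling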
PfHsp90 set2: reduces growth (ATP signal) of yeast expressing P. falciparum Hsp90. AID 504621. 310,000 compounds, 0.32% hits. S. cerevisiae expressing PfHsp90, BacTiter-Glo ATP, 48 h; yeast lacking PDR1 and PDR3 efflux regulators. inhibition, % at 9.4 µM;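 active = every replicate shows inhibition above about 80%, whatever the replicate mean, limit read from the data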;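 also: 0% = DMSO neutral controls and 100% = 20 µM radicicol positive controls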
tim23-1 inh: growth inhibitors of tim23-1 mutant yeast; S. cerevisiae tim23-1 growth, BacTiter-Glo luminescence, 24 h; AID 463212; 330,000 compounds, 1.3% hits; inhibition, % at 20 µM;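 active = growth inhibition of the mutant yeast at or above 50%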;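 also: temperature-sensitive mutant grown at 25 °C; plate controls were DMSO-treated mutant yeast for no effect and medium wells lacking yeast for full effect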
Yeast Mot1 SUMO: inhibits SUMO pathway, affecting Mot1-301 yeast growth | shares compounds with SUMO Mot1 rescue | S. cerevisiae Mot1-301 galactose growth, ATP luminescence, 24 h; -100 = growth of slx-deleted rescue strain | growth activity, percent, % at 42 µM | 2,300 tested, under 10 active | AID 493004;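 active = Signal drops as the depositor expects, and the fitted half-maximal dose is no more than ten times the top valid tested dose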;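 also: more negative values mean stronger growth rescue toward the control strain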
An asterisk follows results filed as active; . = no result given; + = active, no number; [ ] = dose if it differs, or a comment. This is a sample that favours compounds with a hit; in the whole collection about 4.4% have one here.

SMILES	TIM10 inh	tim10-1 inh	SUMO Mot1 rescue	PfHsp90 set2	tim23-1 inh	Yeast Mot1 SUMO
CCN(CC(=O)Nc1ccc(C)c(S(=O)(=O)N2CCOCC2)c1)Cc1ccccc1	16	29	.	.	20	.
Cc1ccc(N/C=C(\C#N)c2ccc(OCCCF)cc2)cc1	14	25	724*	-4	2	0
Cc1cnc(NC(=O)CSc2nc3ccccc3s2)s1	21	7	395*	-16	11	-1
CCC(c1nc2ccccc2c(=O)n1-c1nc2ccccc2s1)N1C(=O)c2ccccc2C1=O (centres undefined)	35	35	359*	-91	24	0
O=C(c1cc2ccccc2o1)N1CCN(C/C=C/c2ccccc2)CC1	3	7	541*	2	18	0
O=C(CSc1ncnc2c1cnn2-c1ccccc1)NCC1CCCO1 (centres undefined)	9	11	6	-9	27	.
CCOC(=O)N1CCN(C(=O)c2cn(CC)c3ccc(S(=O)(=O)N4CC(C)CC(C)C4)cc3c2=O)CC1 (centres undefined)	5	-7	4	1	-1	.
Cc1ccc(S(=O)(=O)N(CC(=O)NCc2ccncc2)Cc2ccc(F)cc2)cc1	-8	5	51	4	4	.
CC(Nc1cccc(C(=O)NC2CC2)c1)c1nnc(-c2ccccc2)o1 (centres undefined)	1	11	6	-22	14	.
CCn1cc(CN2CCC(n3nccc3NC(=O)c3ccc4c(c3)OCO4)CC2)c(C)n1	-5	2	21	11	-1	.
COc1ccc(C(=O)Nc2ccccc2C(=O)NCCN2CCOCC2)cc1OC	-10	4	424*	10	6	0
O=C1C2C3CCCC3=C3CCCC3C2C(=O)N1c1cccc(Cl)c1 (centres undefined)	28	16	-2	1	24	.
COc1ccc2cc3cc(C(=O)N4CCN(c5ccccc5)CC4)oc3nc2c1	-14	3	42	.	2	.
CCCSc1nnc(NC(=O)CSc2sc3c(O)cc(=O)[nH]c3c2C#N)s1	-13	10	754*	-10	10	0
Oc1c(N=NC(=S)Nc2ccccc2F)c2ccccc2n1Cc1ccccc1	17	24	.	-41	17	.
COc1ccccc1N(CC(=O)NCC1CCCO1)C(=O)CCC(=O)Nc1cc(C)on1 (centres undefined)	10	8	752*	13	6	0
O=C(Nc1ccc(S(=O)(=O)NC2=NCCCCC2)cc1)c1ccc(C(F)(F)F)cc1	-31	-12	451*	-25	26	-1
O=C(Nc1nnc(-c2ccco2)o1)c1ccc(S(=O)(=O)N2CCCC2)cc1	3	-11	474*	12	-6	0
O=C(/C=C/Nc1ccc(F)cc1F)c1cccs1	26	9	11	8	14	.
COc1ccc(-c2cc3ccccc3[nH]2)cc1	-3	7	-1	1	8	.
Cc1nc2ccccc2n(CC(=O)Nc2cc(Cl)cc(Cl)c2)c1=O	-2	29	+	-50	25	1
O=C(O)c1ccccc1SC1CC(=O)N(c2ccccc2)C1=O (centres undefined)	7	33	-9	24	36	.
CCCN(C(=O)CSc1nc(C2CC2)n(-c2ccccc2)n1)C1CCS(=O)(=O)C1 (centres undefined)	-4	13	-4	-12	14	.
O=C(O)/C(=C\c1cn(-c2ccccc2)nc1-c1cccnc1)NC(=O)c1ccccc1	4	-9	1	8	7	.
CN(C)S(=O)(=O)c1cccc(NC(=O)COc2nc3ccccc3nc2N2CCOCC2)c1	7	8	524*	18	11	0
SMILES	TIM10 inh	tim10-1 inh	SUMO Mot1 rescue	PfHsp90 set2	tim23-1 inh	Yeast Mot1 SUMO
CC(C)c1onc(C(=O)N(C)Cc2ccccc2)c1[N+](=O)[O-]	8	14	726*	-22	15	0
COc1ccc2c(c1)C(=O)N1[C@H]3c4cc(Cl)ccc4OC[C@@H]3[C@H](c3ccccc3)[C@]1(C)C(=O)N2	14	29	150	-40	39	.
O=C(COCc1cc(-c2ccc3c(c2)OCO3)on1)N1CCN(c2cccc(C(F)(F)F)c2)CC1	8	17	-7	-14	19	.
CC(NC(=O)c1cnc2n(c1=O)CCS2)c1ccccc1 (centres undefined)	1	9	994*	-13	12	0
CCCOC(c1ccccc1)(c1ccccc1)C(Oc1nc(C)cc(C)n1)C(=O)O (centres undefined)	10	4	0	-1	-6	.
O=C(COc1ccc(S(=O)(=O)N2CCCC2)cc1Cl)NC1CC1	2	10	11	9	8	.
CCCCn1c(N)c(N(CC(C)C)C(=O)c2ccc3c(c2)NC(=O)C(C)S3)c(=O)[nH]c1=O (centres undefined)	10	11	23	-25	21	.
Cc1ccc(C2=NC(=O)/C(=C/c3cc(O)c(O)c(Br)c3)S2)cc1	-38	-8	.	-11	32	.
Cc1nnc(N=c2ssnc2Cl)o1	28	27	606*	143*	39	-1
CCOC(=O)c1sc(NC(=O)C2CCCCC2)nc1C	24	13	9	5	35	.
Cc1ccc(NC(=O)/C=N/OCC(=O)NCc2ccccc2Cl)cc1	-22	4	464*	-29	4	0
CCc1nc2ccc(C(=O)N3CCN(CC)CC3)cc2nc1CC	-13	1	967*	8	-3	1
CC1CC(C)(C)N(C(=O)CN2C(=O)CCC2=O)c2ccccc21 (centres undefined)	-4	7	371*	-6	11	0
COc1ccc(S(=O)(=O)NCc2cccnc2)cc1C(=O)NC1CCCCC1	-4	-9	-10	9	-4	.
CCC(=O)Nc1nc(CC(=O)Nc2ccccc2OC)cs1	-2	8	+	-12	4	0
c1ccc(-c2csc(N3CCN(c4ccccn4)CC3)n2)cc1	1	17	699*	-6	43	0
CC1CCN(C(=O)c2ccc(NS(=O)(=O)c3ccc4[nH]c(=O)[nH]c4c3)cc2)CC1	0	-24	-30	9	-7	.
CCCCc1n[nH]c(=S)n1Cc1ccc(C)cc1	14	31	+	-3	-6	1
N#Cc1ccc(OS(=O)(=O)c2ccc(-c3ccon3)s2)cc1	.	.	-8	8	.	.
Cc1cccc(C(=O)NNC(=O)c2cc3cc4ccccc4nc3s2)c1	-6	1	-2	-10	16	.
CC(=Nc1ccccc1)C1=C(O)CC(C)(C)CC1=O	5	3	432*	8	3	1
CN(C)c1cccc(C(=O)NNC(=O)CSc2ccccc2)c1	14	10	86	-23	4	.
Cc1coc2cc3oc(=O)c(CCC(=O)N4C[C@H]5C[C@@H](C4)c4cccc(=O)n4C5)c(C)c3cc12	1	1	5	-1	-1	.

Bioassay records from PubChem BioAssay.
